Assay outcomes from PubChem.
TGFb SMAD3 inh – qHTS for Inhibitors of TGF-b. HepG2 CAGA-GFP TGF-b/SMAD3 reporter, GFP fluorescence, 18 h; TGF-beta stimulated, 500 pg/mL final. Potency, µM (highest dose often 46.1 µM), without a hit: top-dose activity, negative = inhibition, actives largely listed as inhibitors. 410,000 compounds, 1.2% hits. AID 588855, 2011; note: % is set by controls: 0 for no effect and ±100 for the full control effect; nearly all actives have a fitted effect of over 65% in size
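Cell-based qHTS in HEPG2 carrying a CAGA-GFP Smad reporter; compounds added before 500 pg/mL final TGF-beta, 18 h incubation at 37 degrees C, GFP fluorescence quantified per cell by imaging cytometry.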
HepG2 viability – qHTS for Inhibitors of TGF-b: Cytotox Counterscreen; 410,000 compounds, 0.76% hits; AID 588856, 2011; HepG2 CAGA-GFP viability, ATP luminescence, 18 h; Potency, µM (top dose mostly 46.1 µM), without a hit: at the top dose activity change, negative = cytotoxicity, most hits filed as cytotoxic
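CellTiter-Glo luminescence gave cytotoxicity after 18 hours at 37 degrees C. The cells were HepG2 CAGA-GFP in 1% FBS DMEM, stimulated with 500 pg/mL TGF-beta after compound addition. %Activity was normalised to no-cell wells (complete cell-killing) and DMSO (no toxicity), and curves were fitted and classified.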
ATXN2 expr inh – Primary qHTS for Inhibitors of ATXN expression | HEK-293 ATXN2-luciferase reporter, luminescence, 24 h | Potency, µM (series often up to 57 µM), for the others: at the highest dose activity change, negative = inhibition, actives largely listed as inhibitors | 360,000 compounds, 0.72% hits; note: % is set by controls: 0 for no effect and ±100 for the full control effect; nearly all actives have a fitted effect of over 55% in size
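qHTS (up to 57 uM final) was run with 24 h compound exposure of reporter cells at 37 °C. Each well was multiplexed: SteadyGlo luminescence measured ATXN2-luciferase expression after a fluorogenic Gly-Phe-AFC viability readout (25 uM final).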
A549 viability – Nrf2 qHTS screen for inhibitors: counterscreen for cytotoxicity | A549 ARE-Fluc cells, CellTiter-Fluor viability, 18-24 h | Potency, µM (series often up to 46 µM), for the others: at the highest dose activity change, negative = cytotoxicity, actives largely listed as inhibitors | 390,000 compounds, 0.16% hits; note: % is set by controls: 0 for no effect and ±100 for the full control effect
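A549 ARE-Fluc cells in 5% FBS OPTI-MEM, 5000 cells/well, rested 2 h then exposed to compounds in concentration-response for 18-24 h at 37 °C. Viability by CellTiter-Fluor fluorescence (Ex 405/Em 525) after 30 min; luciferase luminescence (BugLite, 15 min, RT) read afterwards.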
ATXN viability – Viability Counterscreen for Primary qHTS for Inhibitors of ATXN expression; S2 cells (HEK-293 line with an ATXN2-luciferase reporter) viability, CellTiter-Fluor protease fluorescence, 24 h; Potency, µM (series often up to 56.7 µM), hits mostly cytotoxic; 400,000 compounds, 0.49% hits; AID 651635, 2014; note: nearly all actives have a fitted effect of over 40% in size
Nrf2 inh – Nrf2 qHTS screen for inhibitors; A549 ARE-Fluc reporter, luciferase luminescence, 18-24 h; Potency, µM (highest dose often 46 µM), without a hit: at the highest dose activity change, negative = inhibition, most hits filed as inhibitors; 360,000 compounds, 2.1% hits; note: % is set by controls: 0 for no effect and ±100 for the full control effect; nearly all actives have a fitted effect of over 60% in size
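Reporter: ARE-Fluc in A549. Exposure: 18-24 h, 37 °C, 5% CO2, 5% FBS OPTI-MEM. Readouts: fluorescent cytotoxicity (CellTiter-Fluor), then luminescent Nrf2 signal after BugLite.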
The depositor's hits bear a star; i = inactive; u = inconclusive; x = no result shown; ! = not confirmed by another sample. The list is not random: actives were taken first. Their share in the collection is about 3.8%. Calls come from the whole dose curve; as a rule, active = well fitted curve in the direction sought with a large enough effect; inconclusive = small, poorly fitted or top-dose-only effect, or another doubt; inactive = no such curve, though single readings can be large; an effect the other way counts as inactive or inconclusive. Potency is the fitted concentration of half-maximal effect.

SMILES | TGFb SMAD3 inh | HepG2 viability | ATXN2 expr inh | A549 viability | ATXN viability | Nrf2 inh
Cc1ccccc1S(=O)(=O)N1[C@@H](c2ccccc2)C(C(=O)O)=CC[C@H]1c1ccc(Cl)cc1 | u | -12% | -2% | -14% | i | -19%
Cc1ccc(-n2ccn(CC(=O)c3ccc(F)cc3)c(=O)c2=O)cc1C | -18% | -13% | x | 4% | x | 6%
Cc1noc(C)c1-c1ccc2ncnc(NCc3cccc(Cl)c3)c2c1 | x | x | x | 12% | x | u
COc1ccc(C(=O)Nc2ccc(C(=O)c3ccccc3)cc2)cc1 | u | 2% | -18% | -6% | i | 9.2µM*
CC(C)N(Cc1ccccc1)C(=O)C1CCCN(c2ncnc3onc(-c4ccc(F)cc4)c23)C1 (stereo not drawn) | u | 2% | u | -9% | u | u
Cc1cccc(N2CCN(c3nc4ccc(C(=O)c5ccccc5)cc4n4cnnc34)CC2C)c1 (stereo not drawn) | 0% | 2% | x | -1% | x | 10%
O=C(O)c1ccc(Cl)c(S(=O)(=O)N(Cc2ccccc2)c2ccc(Cl)cc2)c1 | -16% | -25% | -18% | 10% | i | u
COc1ccc(C2Nc3ccccc3NC3=C2C(=O)CC(C)(C)C3)c(OC)c1OC (stereo not drawn) | -4% | 4% | -23% | -4% | 0.28µM* | 2%
Cc1ccc(Cl)cc1N1CCN(C(=O)c2cnn(-c3ccc(Cl)cc3)c2C2CCNCC2)CC1 | u | 11µM* | 32µM* | -17% | x | 29%
O=C(Nc1nc2c(s1)CCCC2)c1cccc(S(=O)(=O)N2CCCc3ccccc32)c1 | u | -6% | -8% | 1% | i | 21µM*
CC1=C(C(=O)OCc2ccc3c(c2)OCO3)C(c2ccc(Cl)cc2)NC(=O)N1 (stereo not drawn) | u | -19% | u | u | i | 7.3µM*
Cn1cccc1/C=C1\SC(=Nc2cccc(O)c2)NC1=O | u | -12% | x | -30% | 16µM* | 5%
COc1ccc(Cn2cc3c(-c4ccc(F)cc4)nnc-3c3cc(OC)c(OC)cc32)cc1 | 25% | -108% | 32µM* | u | i | u
COc1ccc(OC)c(S(=O)(=O)NC(=O)C2(C)CCN2C(=O)Cc2ccccc2)c1 (stereo not drawn) | -9% | -9% | -4% | x | i | x
COc1ccc(S(=O)(=O)N2CC(=O)Nc3ccccc32)cc1 | -9% | -2% | 4% | 8% | i | 0%
CCCn1c(=O)c2sccc2n2c(CCCC(=O)Nc3cccc(CC)c3)nnc12 | u | -21% | x | -7% | x | -28%
Cc1ccc(Cn2c(SCc3ccc(C(=O)N4CCCCC4)cc3)nc3ccncc32)cc1 | 11µM* | -33% | x | -16% | x | u
O=c1[nH]c(C2CCN(S(=O)(=O)c3ccccc3C(F)(F)F)CC2)nc2c1nnn2Cc1cccc(F)c1 | u | 4% | -34% | u | i | 23µM*
COc1cc([N+](=O)[O-])cc(/C=C2/SC(=S)N(Cc3ccccc3)C2=O)c1O | u | -34% | x | 3% | x | 21µM*
C(=C\c1cnc2ccccc2n1)/c1ccc2c(c1)OCO2 | 4% | -35% | x | x | x | x
COc1ccccc1CNC(=O)c1ccc2[nH]c(C)c(C)c2c1 | x | -16% | x | 16% | x | x
CNCC(=O)Nc1ccc(Cl)c(C(F)(F)F)c1 | 4% | -37% | -30% | 1% | i | -26%
Cc1ccc([N+](=O)[O-])cc1N(CC(=O)NC1CCCC1)S(C)(=O)=O | 4% | 0% | -12% | -2% | i | 1%
O=S(=O)(Nc1cc(F)ccc1F)c1ccc2[nH]c3c(c2c1)CCCC3 | u | -52% | u | 1% | u | 7%
COCCCNC(=S)NNC(=O)C1CC1c1ccc(C(C)(C)C)cc1 (stereo not drawn) | -9% | -1% | x | -2% | i | 21µM*
SMILES | TGFb SMAD3 inh | HepG2 viability | ATXN2 expr inh | A549 viability | ATXN viability | Nrf2 inh
Cc1ccccc1OCC(=O)NC(=S)Nc1ccc2c3c(cccc13)CC2 | 0% | 13µM* | -34% | -2% | i | -19%
O=C1NC(c2cccc3ccccc23)Nc2ccc(Cl)cc21 (stereo not drawn) | 4µM* | -6% | u | -15% | u | u
CC(C)N1C(=O)S/C(=C\c2ccc(-c3ccc(Cl)c(C(=O)O)c3)o2)C1=O | 2% | 13µM* | x | u | x | u
Cc1cccc(NC(=O)c2c(NC(=O)C(F)(F)F)sc3c2CCCCC3)c1 | 1.6µM* | -111% | x | u | x | 2.6µM*
CN1\C(=C/C=C/C=C/C=[N+](C)C)C(C)(C)c2ccccc21 | u | -34% | x | u | 18µM* | u
COc1cc([C@@H]2c3cc4c(cc3[C@@H](O[C@@H]3O[C@@H]5CO[C@@H](C)O[C@H]5[C@H](O)[C@H]3O)[C@H]3COC(=O)[C@H]23)OCO4)cc(OC)c1O | 8% | -20% | 1.1µM* | -8% | u | u
CN(C)c1nc(=NCc2ccco2)ss1 | 0.32µM* | -74% | x | 0% | 0.1µM* | -1%
CCCCCCOC(=O)C[N+](C)(C)CCOC1CC2CCC1(C)C2(C)C (stereo not drawn) | 0% | -11% | -6% | 1% | i | -14%
O=C(CN1CCN(c2ccc(Cl)cc2)CC1)Nc1ccc(Cl)c(C(F)(F)F)c1 | 10µM* | -40% | u | -13% | u | x
O=C(NCc1ccccc1)c1cccc(NC(=O)C2CCCC2)c1 | 11% | -7% | -10% | 2% | i | 8%
Cc1sc2ccccc2[n+]1CCC(C)S(=O)(=O)[O-] (stereo not drawn) | 2% | -12% | -4% | 4% | i | -3%
Cc1ccc(CN2CCN(Cc3nc(C(C)C)cs3)CC2CCO)cc1 (stereo not drawn) | -22% | 0% | x | -2% | i | 9%
Cc1ccc(C)c(Cn2nnc3c(=O)[nH]c(C(=O)NCc4ccco4)nc32)c1 | -14% | 0% | -6% | -11% | i | u
